Sampled rows, rich in hits. Any-hit rate of the full collection: about 2.6%.
A549 tox: counter-screen for Nrf2 inhibitors: cytotoxicity in A549 cells; AID 504648; 390,000 tested, 0.16% active; Potency, µM (doses to about 46 µM), most hits filed as inhibitors; A549 ARE-Fluc cells, CellTiter-Fluor viability, 18-24 h
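Cytotoxicity counterscreen: CellTiter-Fluor fluorescence was measured in A549 ARE_Fluc cells after 18-24 h of compound exposure in a concentration series. The subsequent BugLite luminescent read reports ARE-luciferase activity.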
CCT chaperon mod: cytosolic chaperonin activity modulation; purified chaperonin ATPase assay, HTRF ADP detection, 30 min; activity change, % (no concentration beside the values), hits read low; 360,000 tested, 0.3% active; in the data active = activity change below about -30%
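First, chaperonin was dispensed at 40 nM or 20 nM final depending on batch activity. Next, compounds were pinned at 76 uM and ATP added at 10 uM. After 30 min at 37 °C, ADP detection reagents ran 30 min at ambient temperature.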
Nrf2 block: inhibitors of Nrf2 signaling; AID 504444; A549 ARE-Fluc reporter, luciferase luminescence, 18-24 h; 360,000 tested, 2.1% active; Potency, µM (top dose mostly 46 µM), hits mostly inhibitors; note: nearly all actives have a fitted effect of over 60% in size
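In this cell-based qHTS, ARE-driven firefly luciferase in A549 cells reports Nrf2 activity; the luminescent signal after BugLite lysis is the measured value, with a prior CellTiter-Fluor read for cell health.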
AT treatment: potential ataxia-telangiectasia treatment; F2112 A-T fibroblasts, KAP-1 phosphorylation AlphaLISA; neocarzinostatin DNA damage 30 min before lysis; Potency, µM (titrated, usually from 57.5 µM), actives largely listed as activators; 320,000 tested, 0.19% active; AID 485349; note: nearly all actives have a fitted effect of over 45% in size
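hTERT-immortalized A-T patient fibroblasts (F2112), 500 cells/well in OPTI-MEM, 1% FBS, got compounds for 60 min, then NCS for 30 min at 37C. Lysates were then assayed for phospho-KAP-1 by AlphaLISA (anti-pKAP1 donor, anti-KAP1 acceptor beads), 6 hr at 25C.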
Nrf2 activator: Nrf2 pathway activation; AREc32 ARE-luciferase reporter (MCF7-derived line), luminescence, 24 h; 410,000 tested, 0.31% active; Potency, µM (doses to about 46.1 µM), usual class: activators; AID 624171; note: nearly all actives have a fitted effect of over 65% in size
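Reporter line AREc32 (ARE-Fluc), seeded overnight in OPTI-MEM with 5% FBS; compound pin-transferred, 24 hr at 37 deg C, 5% CO2; luminescent read-out.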
TCR activator: activates T cell receptor signaling; primary human leukocytes, anti-CD3, IL-2 HTRF, 48 h; Potency, µM (series often up to 9.22 µM), hits mostly activators; 330,000 tested, under 10 active
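48 hr co-incubation of compounds, a-CD3 beads and primary human leukocytes; IL-2 quantified homogeneously by HTRF with anti-IL-2 K and d2 conjugates.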
Large screens that a line does not name were inactive. Unless noted, calls come from the whole dose curve; as a rule, active = well fitted curve in the direction sought with a large enough effect; inconclusive = small, poorly fitted or top-dose-only effect, or another doubt; inactive = no such curve, though single readings can be large; an effect the other way counts as inactive or inconclusive.

CC(C)(C)c1ccc(-c2noc(CCC(=O)Nc3cccnc3)n2)cc1	Nrf2 block 0.26µM
COC(=O)/C=C1/N/C(=N\c2nc(C)cc(C)n2)N(c2ccccc2)C1=O	Nrf2 block inconclusive
CCOc1ccc(S(=O)(=O)N2CCN(C(=S)NCc3ccccc3)CC2)cc1	Nrf2 block 26µM
COc1ccc2c(c1OC)C(=O)N(c1cccc(NC(C)=O)c1)C2	Nrf2 block inconclusive
Cc1ccc(NC(=O)C2CCCN(c3ncnc4onc(C)c34)C2)cc1Cl (stereo not given)	A549 tox inconclusive, Nrf2 block 13µM (no result: CCT chaperon mod, AT treatment, TCR activator)
COc1ccc(Cn2cccc(NC(=O)Nc3cccc(OC)c3)c2=O)cc1	A549 tox inconclusive, Nrf2 block 5.2µM
O=C(Nc1ccc(F)cc1)N(CCCN1CCOCC1)Cc1cc2cc3c(cc2[nH]c1=O)OCCO3	AT treatment 14µM
CCOc1cc(N2CCOCC2)c(OCC)cc1NC(=O)c1cc(-c2ccco2)nc2ccccc12	A549 tox inconclusive, Nrf2 block 14.6µM
Oc1ccc(-c2nccc(-c3cccs3)n2)cc1	Nrf2 block inconclusive, Nrf2 activator 10µM
O=C1c2ccccc2C(=O)N1Cc1ccncc1	none (no result: CCT chaperon mod, AT treatment, Nrf2 activator, TCR activator)
COc1ccc(NC(=O)CCC(=O)c2cccs2)cc1S(=O)(=O)Nc1ccc(Cl)cc1	none
COc1cccc(NC(=O)CN(C)C(=O)CC2CCCC2)c1	CCT chaperon mod -34 (no result: AT treatment)
N#Cc1ccc(C(=O)NC(=S)N2CCN(C=O)CC2)cc1	none
O=C(O)CCSc1nc2ccccc2s1	Nrf2 block 13µM (no result: TCR activator)
CCOC(=O)N1CCN(Cc2nnc(-c3ccccc3C)o2)CC1	AT treatment 20µM
O=C(CC1C(=O)NCCN1Cc1cccc(F)c1)NC1CCCCCC1 (stereo not given)	none
CCOc1ccccc1-c1nnc(SCc2ccc(Cl)cc2)o1	Nrf2 activator inconclusive (no result: CCT chaperon mod, AT treatment, TCR activator)
CCN(CC)CCC(c1ccc(OC)cc1)c1c(OC)cc(OC)c2c(C)cc(=O)oc12 (stereo not given)	A549 tox 12µM (no result: CCT chaperon mod, AT treatment, Nrf2 activator, TCR activator)
CCOC(=O)c1cnc2ccc(OC)cc2c1NCCc1ccc(OC)c(OC)c1	A549 tox inconclusive, Nrf2 block 16µM
COc1ccc(-c2noc(CCC(=O)Nc3ccc(C(F)(F)F)cc3)n2)cc1	Nrf2 block 18µM (no result: CCT chaperon mod, AT treatment, TCR activator)
CC(=O)N(c1ccc2ccccc2c1)C1SC(=O)N(c2cccc(C)c2)C1=O (stereo not given)	Nrf2 block inconclusive (no result: CCT chaperon mod, AT treatment, Nrf2 activator, TCR activator)
Cc1c(Cl)cccc1NC(=O)CCN1C(=O)c2ccccc2Sc2ncccc21	none (no result: CCT chaperon mod, AT treatment, TCR activator)
C=CCN1C(=O)c2ccccc2NC1c1cc(Br)cs1 (stereo not given)	none
COc1ccc2c(c1)CCc1cc(C(=O)N3CCN(c4ccc(N5CCOCC5)nn4)CC3)sc1-2	Nrf2 block 18µM
Cn1c(=O)c2c(SCC(=O)Nc3ccc4c(c3)OCCO4)nc(CC(C)(C)C)nc2n(C)c1=O	A549 tox inconclusive, Nrf2 block 7.3µM
COc1ccc2[nH]cc(C(=O)N3CCCCC3)c(=O)c2c1	none (no result: TCR activator)
O=S(=O)(c1ccc2c(Cl)cccc2c1)N1CCN(c2nc(-c3cccs3)nc3ccccc23)CC1	none (no result: CCT chaperon mod, AT treatment, Nrf2 activator, TCR activator)
O=C(NCC1CCN(c2ccc(S(=O)(=O)N3CCOCC3)cc2)CC1)Nc1ccccc1	Nrf2 block 15µM
Cc1ccc(S(=O)(=O)Nc2cccc3c2O[C@H](CN(C)C(=O)Nc2ccc(C(F)(F)F)cc2)[C@@H](C)CN([C@H](C)CO)C3=O)cc1	Nrf2 block 18µM
CSc1ccccc1OCc1cc(C(=O)N2CCc3c(Cl)cccc3C2)no1	Nrf2 block 9.2µM
Cc1ccc2c(c1)CCCN2C(=O)c1cc(C)c(C)s1	CCT chaperon mod -33
O=C(/C=C/c1ccc(Cl)cc1)Nc1ccc(CN2CCOCC2)cc1	A549 tox inconclusive, Nrf2 block 21µM
Cc1ccccc1-n1c2nc(=O)n(C)c(=O)c-2cc2ccccc21	none
Cn1nc(-c2ccc(Cl)cc2)nc2c(=O)n(C)c(=O)nc1-2	A549 tox 8.2µM (no result: CCT chaperon mod, Nrf2 activator, TCR activator)
Cc1cc2nc(-c3ccco3)c(Cc3cccc(Cl)c3)n2c(C)c1Br	Nrf2 activator inconclusive (no result: A549 tox, Nrf2 block, AT treatment, TCR activator)
Cc1ccccc1C(=O)Nc1ccccc1OCc1cc(=O)n2ccccc2n1	none (no result: CCT chaperon mod, Nrf2 block, AT treatment, TCR activator)
COc1ccc2c(CNC3CCCC3)c(C(=O)O)n(Cc3ccccc3C)c2c1	none (no result: CCT chaperon mod, AT treatment, TCR activator)
COc1ccc(S(=O)(=O)N2CCN(CCc3ccccc3)CC2)c(OC)c1	Nrf2 block 16µM
Cc1nnc(NC(=O)c2ccc(S(=O)(=O)N(C)Cc3ccccc3)cc2)o1	Nrf2 block 18.4µM
COc1ccccc1N1CCN(C(=O)c2cnn(-c3ccc(F)cc3F)c2C2CCNCC2)CC1	none (no result: CCT chaperon mod, AT treatment, TCR activator)
CC(=O)Nc1nonc1-c1nnc(SCc2ccccc2)n1C	none (no result: CCT chaperon mod, AT treatment, TCR activator)
O=C(NCC(=O)N1CCN(S(=O)(=O)c2ccc3c(c2)OCCO3)CC1)c1ccccc1Cl	Nrf2 block 12µM
O=C(/C=C/Nc1ccc(F)cc1F)c1cccs1	Nrf2 block inconclusive, Nrf2 activator inconclusive
Cc1nc([N+](=O)[O-])c(Br)n1CC(=O)c1ccc(Br)cc1	A549 tox 16µM, Nrf2 block 23µM
C/C(=N\Nc1nc(C)cc(-c2ccccc2)n1)c1ccc(F)cc1	Nrf2 block inconclusive
O=C(N/N=C/c1ccc(OC(=O)c2ccccc2Cl)cc1)c1cc(O)cc(O)c1	Nrf2 block 6.5µM
CCNc1nnc(SCC(=O)c2c(N)n(C3CC3)c(=O)[nH]c2=O)s1	none
Fc1ccc2[nH]c3c(N4CCN(c5ccccc5)CC4)ncnc3c2c1	A549 tox inconclusive, Nrf2 block 13µM
CCCCOc1ccc(N2CC(C(=O)NCCc3ccc(OC)c(OC)c3)CC2=O)cc1 (stereo not given)	none
Cc1sc(NC(=O)c2ccc(OCC(C)C)cc2)c(C(N)=O)c1-c1ccc(Cl)cc1Cl	Nrf2 block 18µM
